C diff HTS: blocks growth of Clostridium difficile; hit rate 0.25% among 86,000; Clostridium difficile clinical isolate growth, OD600, 24 h; hits give low values; growth activity, negative = inhibition, % at 16 µg/mL (by protocol);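 active = mean growth activity at or below -80% and every replicate also at or below -80%; inconclusive = mean at or below -80% but some replicate above -80%; inactive = mean growth activity above -80%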
Pf Dd2 inh: inhibitors of Plasmodium falciparum Dd2 growth. P. falciparum Dd2 growth, SYBR Green, 72 h; hits give low values. AID 1159554. activity change, % at 10 µM. hit rate 2.3% among 94,000; in the data active = activity change below about -80%; inconclusive = no clear call, values can overlap the other calls
T cruzi growth-1: blocks T. cruzi growth in NIH3T3 culture | AID 624255 | inhibition, % at 8.34 µM | hit rate 5.9% among 77,000 | T. cruzi beta-gal in NIH3T3, GalScreen luminescence, 90 h;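 active = mean inhibition above about 93%, with at least 55% of replicates each passing it, limit read from the data, passing the limit was not always enough; inconclusive = only one of those two conditions holds; inactive = neither condition holds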
T cruzi growth-2: blocks T. cruzi growth in NIH3T3 host cells. shares compounds with T cruzi growth-1. T. cruzi beta-gal in NIH3T3, GalScreen luminescence, 90 h. inhibition, % at 8.35 µM. hit rate 72% among 5,600. AID 651739;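 active = mean replicate inhibition above about 95% and at least 55% of replicates individually reaching it, limit read from the data; inconclusive = only one of the two criteria is met; inactive = neither criterion is met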
T cruzi growth-3: blocks T. cruzi growth in NIH3T3 host cells | hit rate 21% among 5,600 | shares compounds with T cruzi growth-1 | T. cruzi beta-gal in NIH3T3, GalScreen luminescence, 90 h | AID 651740 | inhibition, % at 2.09 µM;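 active = mean inhibition above about 95%, with at least 55% of replicates also reaching it, limit read from the data; inconclusive = meets just one of the two conditions; inactive = meets neither condition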
3T3 cytotox: kills mouse NIH/3T3 fibroblasts | shares compounds with T cruzi growth-1 | NIH/3T3 viability, CellTiter-Glo ATP luminescence, 90 h | cytotoxicity (signal decrease), % at 8.35 µM | hit rate 14% among 5,600;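 active = mean signal decrease across replicates above about 35% based on untreated-well scatter, with enough replicates individually passing, limit read from the data; inconclusive = no rule stated though some were filed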
3T3 cytotox 2: NIH/3T3 (mouse) viability loss. hit rate 56% among 5,600. shares compounds with T cruzi growth-1. NIH/3T3 viability, CellTiter-Glo ATP luminescence, 90 h. inhibition, % at 24.9 µM;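 active = mean loss of cell viability signal at or above a set limit, and enough replicates individually reaching it; inconclusive = meets only the mean limit or only the replicate share; inactive = meets neither condition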
A number is an active result; i = inactive; ? = inconclusive; nt = no result given. Hits are enriched below; roughly 6.7% of the tested compounds scored in any of these assays.

SMILES	C diff HTS	Pf Dd2 inh	T cruzi growth-1	T cruzi growth-2	T cruzi growth-3	3T3 cytotox	3T3 cytotox 2
COc1ccc2c3c([nH]c2c1)[C@H](CO)N(S(=O)(=O)c1cn(C)cn1)CC31CCN(Cc2ccccc2)CC1	i	i	nt	nt	nt	nt	nt
COc1ccc(S(=O)(=O)N[C@H]2C=C[C@H](CC(=O)NCCc3ccccc3)O[C@@H]2CO)cc1	i	i	i	nt	nt	nt	nt
Cc1ccc(S(=O)(=O)Nc2ccc3c(c2)C(=O)N([C@@H](C)CO)C[C@@H](C)[C@@H](CN(C)S(=O)(=O)c2ccccc2)OCCCC[C@@H](C)O3)cc1	i	i	108	110	i	i	i
C[C@H](CO)N1C[C@H](C)[C@@H](CN(C)S(=O)(=O)c2ccccc2)OCCCC[C@H](C)Oc2ccc(NC(=O)Nc3cccc4ccccc34)cc2C1=O	i	i	i	nt	nt	nt	nt
COCC(=O)Nc1ccc2c(c1)C(=O)N(C)C[C@@H](OC)[C@@H](C)CN(Cc1ccncc1)[C@@H](C)CO2	nt	i	97.8	i	i	i	i
COc1ccc(-c2ccc3c(c2)[C@H]2[C@H](CCN2S(=O)(=O)C2=NC(C)C=N2)[C@@H](CO)N3C)cc1 (some centres undefined)	i	i	101	104	106	i	i
OC[C@H]1[C@H](c2ccc(C#Cc3cccnc3)cc2)[C@@H]2CN(Cc3ccccc3F)CCCCN12	i	i	112	111	i	i	103
C[C@@H]1CCCCO[C@H](CN(C)S(=O)(=O)c2ccc(F)cc2)[C@H](C)CN([C@@H](C)CO)C(=O)c2cc(NS(=O)(=O)c3ccc(Cl)cc3)ccc2O1	i	i	i	nt	nt	nt	nt
C[C@H](CO)N1C[C@H](C)[C@H](CN(C)Cc2ccc3c(c2)OCO3)Oc2ncc(/C=C/c3ccccc3)cc2C1=O	i	i	111	98	i	i	103
C[C@@H]1CCCCO[C@@H](CN(C)C(=O)Nc2ccc(C(F)(F)F)cc2)[C@@H](C)CN([C@H](C)CO)C(=O)c2cc(NC(=O)Nc3cccc4ccccc34)ccc2O1	i	i	nt	nt	nt	nt	nt
C[C@@H]1CCCCO[C@@H](CN(C)Cc2ccccc2)[C@@H](C)CN([C@H](C)CO)C(=O)c2cc(NC(=O)C3CCCCC3)ccc2O1	i	i	i	nt	nt	nt	nt
COc1ccc(CN(C)C[C@@H]2Oc3ccc(NS(=O)(=O)c4cn(C)cn4)cc3CC(=O)N([C@@H](C)CO)C[C@H]2C)cc1	i	i	i	nt	nt	nt	nt
COc1ccc2c3c([nH]c2c1)[C@H](CO)N(C(=O)NC1CCCC1)CC31CN(S(C)(=O)=O)C1	i	i	nt	nt	nt	nt	nt
COc1ccc2c3c([nH]c2c1)[C@H](CO)NCC31CCN(C(=O)C2CCOCC2)CC1	i	i	nt	nt	nt	nt	nt
C[C@@H]1CCCCO[C@@H](CN(C)Cc2ccc(C(F)(F)F)cc2)[C@@H](C)CN([C@@H](C)CO)C(=O)c2cc(NC(=O)Nc3ccc(F)cc3)ccc2O1	nt	i	108	98	107	i	i
C[C@@H]1CCCCO[C@@H](CN(C)C(=O)Nc2ccc(C(F)(F)F)cc2)[C@H](C)CN([C@@H](C)CO)C(=O)c2cc(NS(=O)(=O)c3ccc(Cl)cc3)ccc2O1	i	i	i	nt	nt	nt	nt
O=C(C[C@@H]1C[C@H]2c3cc(NC(=O)Nc4ccccc4F)ccc3O[C@H]2[C@H](CO)O1)NCc1ccc(Oc2ccccc2)cc1	i	i	106	i	i	i	78
CO[C@@H]1CN(C)C(=O)c2cc(NC(=O)c3cnccn3)ccc2OC[C@@H](C)NC[C@@H]1C	nt	i	i	nt	nt	nt	nt
CNC[C@H]1Oc2cc(C#CCC3CCCC3)ccc2S(=O)(=O)N([C@H](C)CO)C[C@@H]1C	i	i	?	99	i	i	106
CCCC#Cc1ccc2c(c1)O[C@@H](CN(C)Cc1ccc3c(c1)OCO3)[C@@H](C)CN([C@H](C)CO)S2(=O)=O	i	nt	109	i	105	i	103
COc1ccc2c3c([nH]c2c1)[C@@H](CO)N(C(=O)CN1CCOCC1)CC31CCN(C(=O)NC(C)C)CC1	i	i	nt	nt	nt	nt	nt
